Measured values taken from PubChem BioAssay (EPA / NIEHS).
Records with an inconclusive call do not appear. The source made the active and inactive calls. The calls were made as follows: active = hit-call score of the fitted dose curve at least 0.9, where 1 is the maximum; inconclusive = response in the unintended direction; inactive = score below 0.9.

biological target: Nuclear receptor subfamily 1 group I member 2 (Homo sapiens) (UniProt O75469); assay: ATG_PXR_TRANS: Attagene TRANS-FACTORIAL HepG2 Assay for human Pregnane X Receptor (PXR) (AID 2283008)
In short: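 Fluorescence intensity of FAM-labelled, HpaI-digested reporter amplicons, separated by capillary electrophoresis, quantifies induction. HepG2 cells with PXR-Gal4 trans-reporter system were exposed 24 h; DMSO defines baseline.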

Nuclear receptor subfamily 1 group I member 2 (Homo sapiens), sequence (O75469 whole entry, looked up, the tested form may be a part): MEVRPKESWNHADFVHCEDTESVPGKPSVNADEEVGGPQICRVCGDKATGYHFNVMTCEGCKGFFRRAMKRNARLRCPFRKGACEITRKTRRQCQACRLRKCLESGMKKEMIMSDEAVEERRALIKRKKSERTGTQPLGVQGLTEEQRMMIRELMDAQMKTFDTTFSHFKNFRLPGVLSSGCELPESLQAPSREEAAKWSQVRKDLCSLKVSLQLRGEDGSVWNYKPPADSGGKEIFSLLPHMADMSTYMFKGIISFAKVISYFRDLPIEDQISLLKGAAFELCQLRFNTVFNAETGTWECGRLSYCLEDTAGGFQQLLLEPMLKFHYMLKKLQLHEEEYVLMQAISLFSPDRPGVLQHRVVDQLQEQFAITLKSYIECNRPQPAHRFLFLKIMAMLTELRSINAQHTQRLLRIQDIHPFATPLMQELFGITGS

Row | SMILES | outcome | AC50
1 | CCCCCCCCCCCSCC(=O)O | inactive | 
2 | CCC(C)C=O (configuration not stated) | inactive | 
3 | C=CCCCCCCCCC(=O)OCCCC | inactive | 
4 | Cc1cccc(N(C)C(=S)Oc2ccc3ccccc3c2)c1 |  | 0.337 µM (active)
5 | CCOC(F)(F)C(F)(F)C(F)(F)C(F)(F)F | inactive | 
6 | O=S(=O)(Oc1ccc(Cl)cc1Cl)c1ccccc1 |  | 2.19 µM (active)
7 | CC=CC(F)(F)C(F)(F)C(F)(F)F | inactive | 
8 | CCC(Cc1ccccc1)(C(=O)c1ccc(N2CCOCC2)cc1)N(C)C (configuration not stated) |  | 2.42 µM (active)

biological target: human Retinoic Acid Receptor gamma (RARg), RARG (gene 5916) (UniProt P13631); assay: ATG_RARg_TRANS: Attagene TRANS-FACTORIAL HepG2 Assay for human Retinoic Acid Receptor gamma (RARg) (AID 2283009)
In short: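 HepG2 transiently transfected with GAL4-UAS reporter units and chimeric NR-Gal4 constructs; 24 h compound exposure. Reporter mRNA quantified by RT-PCR, FAM labeling, HpaI digestion and capillary electrophoresis; gain-of-signal versus DMSO.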

human Retinoic Acid Receptor gamma (RARg), RARG (gene 5916), sequence (P13631 whole entry, looked up, the tested form may be a part): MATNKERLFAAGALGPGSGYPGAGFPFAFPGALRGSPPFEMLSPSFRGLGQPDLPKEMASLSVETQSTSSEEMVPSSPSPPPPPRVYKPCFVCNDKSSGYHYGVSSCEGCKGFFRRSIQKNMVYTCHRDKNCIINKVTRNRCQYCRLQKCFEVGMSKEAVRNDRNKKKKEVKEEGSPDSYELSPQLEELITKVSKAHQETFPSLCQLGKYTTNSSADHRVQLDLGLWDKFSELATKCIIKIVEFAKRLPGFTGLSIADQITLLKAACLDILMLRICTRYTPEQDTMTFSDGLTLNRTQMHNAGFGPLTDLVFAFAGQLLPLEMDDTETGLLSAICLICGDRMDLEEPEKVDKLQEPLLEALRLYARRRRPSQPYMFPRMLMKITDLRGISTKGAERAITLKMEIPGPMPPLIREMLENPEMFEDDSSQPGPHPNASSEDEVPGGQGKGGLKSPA

Row | SMILES | outcome
9 | ON(Cc1ccccc1)Cc1ccccc1 | inactive
10 | CCCCCCC(O)CO (configuration not stated) | inactive
11 | CCCCCCCC(C)=O | inactive
12 | Cc1oncc1C(=O)Nc1ccc(C(F)(F)F)cc1 | inactive
13 | C=C1C2CCC(C2)C1(C)C (configuration not stated) | inactive
14 | [Cl][Nd]([Cl])[Cl] | inactive
15 | COc1cc(C)ccc1C(C)C | inactive
16 | O=C(O)CC(C(=O)O)C(CC(=O)O)C(=O)O (configuration not stated) | inactive
17 | CCN(CCO)c1cccc(C)c1 | inactive
